In PubChem BioAssay (Tox21):
Several values for one entry are separate records, joined by “and”; a condition that tells them apart may be missing. Identical values can stand only once. Results filed as inconclusive are left out. Where a call stands in place of a potency, no number is given. Activity calls are given as the source filed them. Calls follow the shape of the dose curve; as a rule, active = well fitted cell-killing curve with a large enough effect in the repeat runs; inconclusive = weak or mixed curves, or effect the other way; inactive = flat fitted curve, though single readings scatter.

Test: qHTS assay to identify small molecule antagonists of the androgen receptor (AR) signaling pathway using the MDA cell line in the presence of 0.5 nM R1881 - cell viability counter screen (AID 1259242); also: nearly all actives have a fitted effect of over 45% in size
Conditions: MDA-kb2 viability, CellTiter-Fluor protease fluorescence, 16 h; series mostly up to 92.4 µM; viability change, negative = cytotoxic: at the top concentration
Source text: U.S. Tox21 Program National Center for Advancing Translational Sciences [NCATS] NIH Chemical Genomics Center [NCGC] U.S. Environmental Protection Agency [EPA] National Institutes of Environmental Health Sciences [NIEHS] National Toxicology Program [NTP] U.S. Food and Drug Administration [FDA] Tox21 Assay Overview: Androgen receptor (AR) is an important member of the nuclear receptor family. Its signaling plays a critical role in AR-dependent prostate cancer and other androgen related diseases. Considerable attention has been given in the past decades to develop methods to study and screen for the environmental chemicals that have the potential to interfere with metabolic homeostasis, reproduction, developmental and behavioral functions. Therefore AR binding assay for screening androgen antagonists can be used to identify potential endocrine disruptors. MDA-kb2 cells (from ATCC, deposited by Wilson et al.) were used to screen for AR inhibitors against Tox21 compound libraries. These cells are human breast carcinoma cells that were stably transfected with a luciferase reporter gene under control of the MMTV promoter that contains response elements for both androgen receptor (AR) and glucocorticoid receptor (GR). The current screening for identification of AR inhibitors against Tox21 libraries used lower concentration of (0.5 nM) R1881 as a stimulator. The cytotoxicity of the Tox21 compound libraries against MDA-kb2 cell line was tested by measuring live-cell protease activity using CellTiter-Fluor assay in the same wells.
Tox21 Assay Protocol Summary: MDA-kb2 cells (cells cultured without CO2) were dispensed at 3,000 cells/well in 4 uL of culture medium into white wall/solid-bottom 1536-well plates (Corning Life Sciences, Corning, NY) using a Multidrop Combi (ThermoFisher Scientific, Waltham, MA) dispenser. After the assay plates were incubated at a 37C and 0% CO2 for 5 hr, 23 nL of compounds dissolved in DMSO, positive controls or DMSO only was transferred to the assay plate by a Pintool station (Kalypsys, San Diego, CA). The transfer of compounds was followed by the addition of 1 uL of 0.5 nM (final concentration) agonist (R1881)/culture medium using a Flying Reagent Dispenser (FRD, Aurora Discovery, San Diego, CA). The plates were incubated at 37C and 0% CO2 for 16 hr. For cytotoxicity assay, 1 uL of CellTiter-Fluor reagent (Promega Corporation, Madison, WI) was added to each well using the FRD and after 30 min incubation at 37C and 0% CO2, The fluorescence intensity was measured using ViewLux plate reader (PerkinElmer, Shelton, CT).
Potency is read from the fitted curve at half-maximal effect.

Row | Structure (SMILES) | Potency | viability change, negative = cytotoxic
1 | CNC(=O)N(C)c1nnc(C(C)(C)C)s1 | inactive | –
2 | O=C(O)CC[N+](=O)[O-] | inactive | –
3 | C=C(C)C(=O)OCC1CO1 (stereo not given) | inactive | –
4 | CNC(=O)Oc1cccc2c1OC(C)(C)O2 | inactive | –
5 | O=C(Nc1ccc(Br)cc1)c1cc(Br)cc(Br)c1O | 13.3 µM (active) | –
6 | CCCCCCCCCCCOC(=O)c1ccccc1C(=O)OCCCCCCCCCCC | inactive | –
7 | OCC(O)CO | inactive | –
8 | CCCCOCCOP(=O)(OCCOCCCC)OCCOCCCC | inactive | –
9 | O=C(NC(=O)c1c(F)cccc1F)Nc1ccc(Cl)cc1 | inactive | –
10 | Cc1cc(Cl)ccc1OCCCC(=O)O | inactive | –
11 | C#C[C@]1(O)CC[C@H]2[C@@H]3CCC4=CC(=O)CC[C@]4(C)[C@H]3CC[C@@]21C | inactive | –
12 | NCc1cccnc1 | inactive | –
13 | O=[N+]([O-])c1ccc(O)c([N+](=O)[O-])c1 | 24.4 µM (active) and 27.3 µM (active) | –
14 | CCC(C)c1ccc(O)cc1 (stereo not given) | inactive | –
15 | CCCCCCOC(=O)c1ccccc1C(=O)OCCCCCC | inactive | –
16 | O=[N+]([O-])c1cccc2ccccc12 | inactive | –
17 | C[C@]12CCC(=O)C[C@@H]1CC[C@@H]1[C@@H]2CC[C@]2(C)[C@@H](O)CC[C@@H]12 | inactive | –
18 | Oc1ccc(-c2ccccc2)cc1 | inactive | –
19 | NNC(=S)NN | inactive | –
20 | O=C(CCl)c1ccccc1 | inactive | –

Row | Structure (SMILES) | Potency | viability change, negative = cytotoxic
21 | Cc1ccc2c(c1N)C(=O)c1ccccc1C2=O | – | -23% (inactive)
22 | CCOc1cc(C=O)ccc1O | inactive | –
23 | O=C(O)C(F)(F)C(F)(F)C(F)(F)C(F)(F)C(F)(F)C(F)(F)C(F)(F)F | inactive | –
24 | N#CC(Br)Br | inactive | –
25 | CC(C)NC(C)C | inactive | –
26 | Brc1ccc(Oc2cc(Br)c(Br)cc2Br)c(Br)c1 | inactive | –
27 | N#Cc1cc(Br)c(O)c(Br)c1 | inactive | –
28 | CCC(C)(C)c1ccc(O)cc1 | inactive | –
29 | NC(=S)Nc1ccccc1 | – | -1.4% (inactive)
30 | CCCCN(CCCC)N=O | inactive | –
31 | CCCCCc1cc(O)cc(O)c1 | inactive | –
32 | N[C@@H](Cc1ccc(N(CCCl)CCCl)cc1)C(=O)O | inactive | –
33 | Nn1cnnc1 | inactive | –
34 | Nc1ccc(Cl)c(Cl)c1 | inactive | –
35 | COP(=S)(OC)Oc1cc(Cl)c(Cl)cc1Cl | inactive | –
36 | CN(C)C(=O)Nc1ccc(Cl)cc1 | inactive | –
37 | CCCCC(CC)COC(=O)c1ccc(C(=O)OCC(CC)CCCC)c(C(=O)OCC(CC)CCCC)c1 (stereo not given) | inactive | –
38 | CCN(CC)N=O | inactive | –
39 | Nc1cccnc1 | inactive | –
40 | CCOP(=S)(OCC)O/N=C(\C#N)c1ccccc1 | inactive | –
